Sampled rows, rich in hits. Any-hit rate of the full collection: about 12%.
Pf growth 48h: Primary qHTS for delayed death inhibitors of the malarial parasite plastid, 48 hour incubation | P. falciparum luciferase growth in erythrocytes, 48 h | Potency, µM (titrated, usually from 28.7 µM), actives largely listed as inhibitors | 310,000 compounds, 5.9% hits | AID 504832, 2011
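Parasite viability was followed by luminescence of a genomically integrated firefly luciferase. Cultures held 0.1% parasitemia at 2% hematocrit (final), incubated under 5% CO2 at 37 C.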
Pf growth 96h: Primary qHTS for delayed death inhibitors of the malarial parasite plastid, 96 hour incubation; 320,000 compounds, 6.9% hits; Potency, µM (titrated, usually from 28.7 µM), hits mostly inhibitors; P. falciparum luciferase reporter growth, 96 h
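Luminescence readout: decreased luciferase signal marks inhibited growth of reporter-expressing P. falciparum in infected red cells (2% hematocrit, 0.05% parasitemia final), exposed to compound two generations (96 h, 37 C, 5% CO2).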
Sm TGR block: qHTS Assay for the Inhibitors of Schistosoma Mansoni Peroxiredoxins; purified TGR, DTNB reduction, TNB absorbance 405 nm; 360,000 compounds, 3% hits; Schistosoma mansoni thioredoxin glutathione reductase (TGR), Q962Y6; Potency, µM (highest dose often 114 µM), hits mostly inhibitors; note: nearly all actives have a fitted effect of over 60% in size
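TGR 20 nM + NADPH 100 uM (dispensed conc.), cpd preinc 15 min RT; start with NADPH (500 uM addition) then DTNB (15 mM addition). Kinetic TNB absorbance, 405 nm filter. Four-parameter Hill fit across titration.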
SARS PLP yeast: qHTS of Yeast-based Assay for SARS-CoV PLP | 330,000 compounds, 0.19% hits | S. cerevisiae expressing SARS-CoV PLpro, growth rescue | Potency, µM (highest dose often 32.9 µM), hits mostly activators | AID 485353, 2010; calls by dose curve; note: nearly all actives have a fitted effect of over 55% in size
Numbers stand for hits; – = inactive; ? = inconclusive; · = not tested or not shown; [ ] = another dose, or the depositor's remark. Unless noted, calls come from the whole dose curve; as a rule, active = well fitted curve in the direction sought with a large enough effect; inconclusive = small, poorly fitted or top-dose-only effect, or another doubt; inactive = no such curve, though single readings can be large; an effect the other way counts as inactive or inconclusive.

SMILES	Pf growth 48h	Pf growth 96h	Sm TGR block	SARS PLP yeast
CCS(=O)(=O)c1nc(S(=O)(=O)c2ccc(C)cc2)c(N2CC(C)OC(C)C2)s1 (stereo unspecified)	–	15µM	–	–
CCC(CC)C(=O)N1CCc2cc(OC)c(OC)cc2C1COc1ccccc1OC (stereo unspecified)	·	·	–	·
COc1ccc(OC)c(CCNC(=O)CCCc2nnc3n(C)c(=O)c4sccc4n23)c1	–	–	–	–
COc1ccc(CCN(C)c2ccc(S(=O)(=O)N3CCCC3)cn2)cc1OC	?	–[5.75 µM]	–	–
CCCNc1ncnc2c1c(-c1ccccc1)cn2-c1ccccc1	·	·	–	·
CCc1ccc([C@@H]2C[C@H]3CN(Cc4ccccc4OC)C(=O)[C@]34CCCN24)cc1	5.9µM	?	–	–
COC(=O)c1ccc2nc(C)cc(Nc3ccc(N(C)C)cc3)c2c1	1.7µM	?	–	–
Cc1cccc2c(N=Nc3ccc(S(=O)(=O)Nc4cccc(Cl)c4)cc3[N+](=O)[O-])c(O)[nH]c12	6.57µM	?	·	–
COC(=O)[C@]1(CC(C)C)N[C@H](c2ccc(SC3CCCCC3)c(OC)c2)[C@@H]2C(=O)N(C)C(=O)[C@@H]21	?	8.28µM	–	–
COc1ccc(C2Nc3ccccc3C(=O)N2Cc2ccccc2)cc1CN1CCOCC1 (stereo unspecified)	8.3µM	13µM	–	–
Cc1cccc(-c2oc3ccccc3c2C#CCCCCO)c1	–	–	?	–
COc1ccc([N+](=O)[O-])cc1N(CC(O)CN(CC(C)C)CC(C)C)S(=O)(=O)c1ccccc1 (stereo unspecified)	9.3µM	?	–	–
COCCCN(C(=O)c1cc(-c2ccco2)nc2ccccc12)c1c(N)n(Cc2ccccc2)c(=O)[nH]c1=O	?	?	16µM	–
CC(=O)N1CCc2c(sc3c2c(=O)n(-c2ccc(C)cc2)c(=O)n3Cc2c(F)cccc2Cl)C1	·	·	–	·
COc1cc(Cl)c(C)cc1NC(=O)CSc1sc2c(O)cc(=O)[nH]c2c1C#N	–	–	–	–
Cc1cccc(NC(=O)c2cccc(S(=O)(=O)N(C)c3ccccc3)c2)n1	7.4µM	13µM	–	–
COC(=O)C(C)NC(=O)C(C)NC(=O)OCc1ccccc1 (stereo unspecified)	–	·	–	–
CCNC(=S)N1CCN(c2nc(-c3ccc(F)cc3)cs2)CC1	–	–	–	–
c1ccc(C(c2ccccc2)N2CCN(c3nc4ccccc4n4cnnc34)CC2)cc1	1.9µM	1.7µM	–	–
Cc1c(Cl)cccc1NC(=O)C1Cc2ccccc2CN1C(=O)c1ccccc1 (stereo unspecified)	–	9.3µM	–	?
COc1ccc(C(CCN2CCCC(C)C2)c2c(OC)cc(OC)c3c(-c4ccccc4)cc(=O)oc23)cc1 (stereo unspecified)	11.7µM	5.86µM	–	–
CCN(C(=O)CCNC(=O)Cn1cnc2ccccc2c1=O)c1cc(OC)ccc1OC	·	·	–	·
COc1cc(OC)c2c(-c3ccccc3)cc(=O)oc2c1C(CCN1CCCC1)c1ccc2c(c1)OCO2 (stereo unspecified)	?	8.28µM	–	–
Cc1cccc(CCNS(=O)(=O)c2cc3c(cc2C)NC(=O)CO3)c1	–	9.3µM	–	–
CCOC(=O)C1CCCN(Cc2cn(C)nc2-c2ccc3c(c2)OCCO3)C1 (stereo unspecified)	–	?	–	–
SMILES	Pf growth 48h	Pf growth 96h	Sm TGR block	SARS PLP yeast
Oc1ccc2ccccc2c1/C=N/c1nccs1	?	·	?	–
S=C(Nc1ccccc1)Nc1ccc(Br)cc1	?	–	?	–
Cn1c(=O)c2c(nc(CN3CCN(Cc4ccccc4)CC3)n2Cc2ccc(F)cc2)n(C)c1=O	7.4µM	?	–	–
O=C(N(c1ccccc1)c1ccccc1)N(c1ccccc1)c1ccccc1	?	?	–	–
CN(C)S(=O)(=O)c1cccc(NC(=S)Nc2ccc(Cl)cc2Cl)c1	·	–	8.9µM	–
Cc1cc(C)nc(SCc2nnc(SCC(=O)N3CCCc4ccccc43)o2)n1	–	1.5µM	–	–
COc1cc(NC(=O)CN2C(=O)CN(C)C2=O)c(C)cc1[N+](=O)[O-]	?	–	–	–
Cn1nnnc1NCc1cccc(Cl)c1	–	–	·	–
CCOc1ccc(N2C(=O)C(Cl)=C(N3CCOCC3)C2=O)cc1	?	?	22.4µM	–
Cn1c(=O)c2c(ncn2Cc2cccc(Cl)c2)n(C)c1=O	?	0.93µM	–	–
COc1cc(-c2nc3n(n2)C(c2ccc(F)cc2)C(C(N)=O)=C(C)N3)cc(OC)c1OC (stereo unspecified)	·	·	–	·
COc1ccc(OC)c(Nc2nc(N)nc(CCl)n2)c1	?	?	31.6µM	–
CCN(c1cccc(C)c1)c1ncnc2c1cnn2-c1cccc(Cl)c1	·	·	–	·
COc1cc(OC)c(NC(=O)CN(C)S(=O)(=O)c2ccc3[nH]c(=O)oc3c2)cc1Cl	–	?	–	–
O=C1/C(=C\c2cc(Cl)c(O)c(Cl)c2)SC(=S)N1Cc1ccccc1	?	?	?	–
O=C(NCC1CCCO1)/C(=C\c1ccccc1F)NC(=O)c1ccccc1 (stereo unspecified)	–	–	–	–
CCN1CCN(C(c2cccs2)C(C)NC(=O)c2ccccc2F)CC1 (stereo unspecified)	–	?	–	–
CN1C(=O)NC(c2ccccc2[N+](=O)[O-])C2=C1CCCC2=O (stereo unspecified)	–[0.00184 µM]	9.3µM	?	–
CC(NC(=O)CCCN1C(=O)CCn2nc(-c3cn(C)c4ccccc34)cc21)c1ccccc1 (stereo unspecified)	·	·	–	·
Cc1nc(N2CCN(S(=O)(=O)c3ccc(F)cc3)CC2)c2c(-c3cccs3)csc2n1	?	?	–	–
COc1cccc(-c2c(C(=O)N/N=C/c3sccc3C)nnn2-c2nonc2N)c1	?	?	–	–
Cc1ccccc1NC(=O)NCCCN1CCN(C2CCCCC2)CC1	–	–	–	–
CC1CCCN(S(=O)(=O)c2ccc(NC(=O)Cc3ccc(S(=O)(=O)N4CCOCC4)s3)cc2)C1 (stereo unspecified)	?	7.4µM	–	·
CCCn1c(N)c(N(CCOC)C(=O)c2cc(-c3ccco3)nc3ccccc23)c(=O)[nH]c1=O	–	–	18µM	–
COc1cccc(-n2cc(C(=O)Nc3cc(C)c(Cl)cc3OC)c3ccccc3c2=O)c1	·	·	–	·
SMILES	Pf growth 48h	Pf growth 96h	Sm TGR block	SARS PLP yeast
COc1cccc(NC(=O)Cn2c(=O)n(C)c(=O)c3sc4c(c32)COC(C)(C)C4)c1	4.15µM	2.62µM	–	–
Cc1ccc(C)c2[nH]c(=O)c(C(c3nnnn3Cc3ccccc3)N3CCc4ccccc4C3)cc12 (stereo unspecified)	10µM	·	?	–
c1ccc(-c2nnc3ccc(N4CCCC4)nn23)cc1	–	1µM	–	–
COc1ccc(N(CC(=O)NCc2ccncc2)S(=O)(=O)c2ccc(C)c([N+](=O)[O-])c2)cc1	1.9µM	–	–	–
COc1cc(NC(=O)c2cccc3c2C(=O)N(C2CCCCC2)C3)cc(OC)c1OC	12µM	?	–	–
CN1CCC2(CC1)Nc1nc(SCc3ccc(Cl)cc3)nn1C1=C2CN(C)CC1	3.3µM	–	–	?

Compound activity: PubChem BioAssay, National Center for Advancing Translational Sciences (NCATS)
